The record followed here is PubChem BioAssay.

Test [1] addresses Nuclear receptor coactivator 3 (Homo sapiens) (UniProt Q9Y6Q9). Briefly: NCOA3 GAL4-fusion reporter inhibition – cell-based, luminescence, quadruplicate, confirmation (AID 588792;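 active = mean inhibition over 43.08%, the solvent-only control mean plus 3 SD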;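 note: 0% = DMSO treated cells and 100% = gossypol at 36 µM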). As to conditions: HEK293 GAL4-SRC3 luciferase reporter, at 3.6 µM, active compounds read high. In general terms: In a reporter assay the amount or activity of a reporter protein is the signal.
Test [2] concerns transactivating tegument protein VP16 (Human herpesvirus 1), Gal4-VP16 luciferase reporter. Briefly: repression of VP16-driven luciferase reporter – cell-based, luminescence, high throughput, counter-screen for SRC3 inhibitor project (AID 588794; in the data active = inhibition above about 30%). The note with it: mammalian cells, at 3.6 µM, active compounds read high.
Test [3] deals with Nuclear receptor coactivator 1 (Homo sapiens) (UniProt Q15788). Briefly: NCOA1 GAL4-fusion reporter inhibition – cell-based, luminescence, quadruplicate, confirmation (AID 588820;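 active = mean inhibition above 46.68%, the untreated control wells mean plus 3 SD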;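 note: 0% = DMSO wells and 100% = gossypol 36 µM treated wells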). The note with it: HEK293 GAL4-SRC1 luciferase reporter, at 3.6 µM, active compounds read high.
Sequence of Nuclear receptor coactivator 1 (Homo sapiens) (Q15788 whole entry, looked up, the tested form may be a part): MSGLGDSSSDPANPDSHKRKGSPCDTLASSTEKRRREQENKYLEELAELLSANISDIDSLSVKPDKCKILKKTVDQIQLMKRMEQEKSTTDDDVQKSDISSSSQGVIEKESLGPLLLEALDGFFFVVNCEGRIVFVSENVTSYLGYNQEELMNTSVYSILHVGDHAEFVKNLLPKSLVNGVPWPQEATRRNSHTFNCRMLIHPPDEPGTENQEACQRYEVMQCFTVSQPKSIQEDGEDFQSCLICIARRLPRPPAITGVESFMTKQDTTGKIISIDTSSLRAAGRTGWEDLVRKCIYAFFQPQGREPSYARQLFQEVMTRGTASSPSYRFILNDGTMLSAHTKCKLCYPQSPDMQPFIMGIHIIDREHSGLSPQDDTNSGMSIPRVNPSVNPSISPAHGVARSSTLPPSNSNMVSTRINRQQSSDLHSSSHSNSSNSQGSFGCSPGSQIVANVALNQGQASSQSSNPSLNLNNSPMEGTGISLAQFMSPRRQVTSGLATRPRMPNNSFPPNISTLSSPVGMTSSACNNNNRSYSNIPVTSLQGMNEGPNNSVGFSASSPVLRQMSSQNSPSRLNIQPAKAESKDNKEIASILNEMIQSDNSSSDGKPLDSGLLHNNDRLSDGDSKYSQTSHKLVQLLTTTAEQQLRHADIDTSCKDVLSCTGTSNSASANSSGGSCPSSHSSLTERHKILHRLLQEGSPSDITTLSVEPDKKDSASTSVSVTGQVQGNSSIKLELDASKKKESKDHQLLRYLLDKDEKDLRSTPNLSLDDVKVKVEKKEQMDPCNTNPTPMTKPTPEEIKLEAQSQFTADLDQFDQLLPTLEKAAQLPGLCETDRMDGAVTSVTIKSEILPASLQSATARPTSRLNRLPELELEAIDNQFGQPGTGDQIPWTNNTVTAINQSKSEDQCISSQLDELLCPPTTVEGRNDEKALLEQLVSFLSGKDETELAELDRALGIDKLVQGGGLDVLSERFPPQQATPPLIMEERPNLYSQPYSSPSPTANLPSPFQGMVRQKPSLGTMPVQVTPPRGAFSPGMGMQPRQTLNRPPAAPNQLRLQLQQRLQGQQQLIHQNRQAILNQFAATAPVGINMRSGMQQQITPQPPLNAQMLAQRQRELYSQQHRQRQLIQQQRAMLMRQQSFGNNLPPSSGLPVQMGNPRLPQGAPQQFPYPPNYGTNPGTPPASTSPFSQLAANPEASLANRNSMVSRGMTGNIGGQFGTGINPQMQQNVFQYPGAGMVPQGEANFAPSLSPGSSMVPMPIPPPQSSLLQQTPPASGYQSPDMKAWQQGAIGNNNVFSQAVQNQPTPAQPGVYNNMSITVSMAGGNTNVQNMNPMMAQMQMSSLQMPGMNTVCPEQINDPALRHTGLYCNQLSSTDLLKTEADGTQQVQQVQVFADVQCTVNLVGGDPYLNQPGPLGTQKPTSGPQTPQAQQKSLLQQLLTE
Test [4] is described as follows: repression of VP16-driven luciferase reporter – cell-based, luminescence, high throughput, counter-screen for SRC1 inhibitor project (AID 588824; in the data active = inhibition above about 25%). The note with it: cell-based VP16 transactivation luciferase luminescence; at 3.6 µM; active compounds read high.
Test [5] in a line: StAR promoter reporter inhibitors, counter-screen for LRH-1 inverse agonist project, cell-based, luminescence, high throughput (AID 651611; in the data active = inhibition above about 28%). The note with it: StAR promoter luciferase reporter counterscreen, at 3.6 µM, active compounds read high. For orientation: The purpose of a counterscreen is to sort out artefacts and off-target activity.
The target in test [6] is Nuclear receptor subfamily 5 group A member 2 (Homo sapiens) (UniProt O00482). The test can be described thus: NR5A2 activity suppression in reporter cells – cell-based, luminescence, confirmation (AID 651613; in the data active = inhibition above about 42%;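 note: HEK293T cells co-transfected with LRH-1 and StAR promoter luciferase reporter; 0% = vehicle wells and 100% = parental cells lacking receptor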). The note with it: cell-based LRH-1 luciferase reporter, inverse agonism; at 3.6 µM; active compounds read high.
Sequence of Nuclear receptor subfamily 5 group A member 2 (Homo sapiens) (O00482 whole entry, looked up): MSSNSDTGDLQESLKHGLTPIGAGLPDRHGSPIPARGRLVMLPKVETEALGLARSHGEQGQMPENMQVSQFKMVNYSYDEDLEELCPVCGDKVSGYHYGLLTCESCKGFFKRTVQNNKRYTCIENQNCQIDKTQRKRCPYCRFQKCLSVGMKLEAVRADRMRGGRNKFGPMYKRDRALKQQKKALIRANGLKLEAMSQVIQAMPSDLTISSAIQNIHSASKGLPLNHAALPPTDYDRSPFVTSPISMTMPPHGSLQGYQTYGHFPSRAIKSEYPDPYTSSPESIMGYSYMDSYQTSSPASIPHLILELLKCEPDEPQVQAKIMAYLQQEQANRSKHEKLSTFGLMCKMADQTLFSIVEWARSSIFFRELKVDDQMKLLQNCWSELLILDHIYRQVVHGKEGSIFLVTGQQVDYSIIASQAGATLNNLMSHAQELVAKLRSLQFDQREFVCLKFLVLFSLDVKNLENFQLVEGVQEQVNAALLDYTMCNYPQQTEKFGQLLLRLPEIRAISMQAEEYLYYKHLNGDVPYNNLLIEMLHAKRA
Test [7] addresses Steroidogenic factor 1 (Homo sapiens) (UniProt Q13285). The test can be described thus: inverse agonism at SF1 nuclear receptor – cell-based, luminescence, high throughput, counter-screen for LRH-1 inverse agonist project (AID 651614; in the data active = inhibition above about 44%;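 note: cells cotransfected with StAR promoter reporter and SF1 expression vector; 0% = vehicle on cells with receptor and 100% = vehicle on cells lacking receptor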). The note with it: cell-based SF1 luciferase reporter, at 3.6 µM, active compounds read high.
Test [8] in a line: compounds suppressing VP16-driven luciferase signal – cell-based, luminescence, high throughput, counter-screen for LRH-1 inverse agonist project (AID 651615; in the data active = inhibition above about 33%). The note with it: Gal4-VP16 luciferase reporter cells, at 3.6 µM, active compounds read high.
For test [9], the system named is transactivating tegument protein VP16 (Human herpesvirus 1). Briefly: compounds suppressing VP16-driven luciferase signal – cell-based, luminescence, single concentration, counter-screen for SRC2 inhibitor project (AID 652007; in the data active = inhibition above about 36%). The note with it: cell-based VP16 transactivation luciferase reporter, at 8.9 µM, active compounds read high.
In test [10] the target is Nuclear receptor coactivator 2 (Homo sapiens) (UniProt Q15596). Briefly: inhibition of GAL4-SRC2 driven luciferase expression – cell-based, luminescence, HEK293, triplicate, confirmation (AID 652008).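 Note: 0% = DMSO-treated cells and 100% = Gossypol at 36 µM.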 As to conditions: HEK293 GAL4-SRC2 luciferase reporter, at 8.9 µM, active compounds read high.
Sequence of Nuclear receptor coactivator 2 (Homo sapiens) (Q15596 whole entry, looked up, the tested form may be a part): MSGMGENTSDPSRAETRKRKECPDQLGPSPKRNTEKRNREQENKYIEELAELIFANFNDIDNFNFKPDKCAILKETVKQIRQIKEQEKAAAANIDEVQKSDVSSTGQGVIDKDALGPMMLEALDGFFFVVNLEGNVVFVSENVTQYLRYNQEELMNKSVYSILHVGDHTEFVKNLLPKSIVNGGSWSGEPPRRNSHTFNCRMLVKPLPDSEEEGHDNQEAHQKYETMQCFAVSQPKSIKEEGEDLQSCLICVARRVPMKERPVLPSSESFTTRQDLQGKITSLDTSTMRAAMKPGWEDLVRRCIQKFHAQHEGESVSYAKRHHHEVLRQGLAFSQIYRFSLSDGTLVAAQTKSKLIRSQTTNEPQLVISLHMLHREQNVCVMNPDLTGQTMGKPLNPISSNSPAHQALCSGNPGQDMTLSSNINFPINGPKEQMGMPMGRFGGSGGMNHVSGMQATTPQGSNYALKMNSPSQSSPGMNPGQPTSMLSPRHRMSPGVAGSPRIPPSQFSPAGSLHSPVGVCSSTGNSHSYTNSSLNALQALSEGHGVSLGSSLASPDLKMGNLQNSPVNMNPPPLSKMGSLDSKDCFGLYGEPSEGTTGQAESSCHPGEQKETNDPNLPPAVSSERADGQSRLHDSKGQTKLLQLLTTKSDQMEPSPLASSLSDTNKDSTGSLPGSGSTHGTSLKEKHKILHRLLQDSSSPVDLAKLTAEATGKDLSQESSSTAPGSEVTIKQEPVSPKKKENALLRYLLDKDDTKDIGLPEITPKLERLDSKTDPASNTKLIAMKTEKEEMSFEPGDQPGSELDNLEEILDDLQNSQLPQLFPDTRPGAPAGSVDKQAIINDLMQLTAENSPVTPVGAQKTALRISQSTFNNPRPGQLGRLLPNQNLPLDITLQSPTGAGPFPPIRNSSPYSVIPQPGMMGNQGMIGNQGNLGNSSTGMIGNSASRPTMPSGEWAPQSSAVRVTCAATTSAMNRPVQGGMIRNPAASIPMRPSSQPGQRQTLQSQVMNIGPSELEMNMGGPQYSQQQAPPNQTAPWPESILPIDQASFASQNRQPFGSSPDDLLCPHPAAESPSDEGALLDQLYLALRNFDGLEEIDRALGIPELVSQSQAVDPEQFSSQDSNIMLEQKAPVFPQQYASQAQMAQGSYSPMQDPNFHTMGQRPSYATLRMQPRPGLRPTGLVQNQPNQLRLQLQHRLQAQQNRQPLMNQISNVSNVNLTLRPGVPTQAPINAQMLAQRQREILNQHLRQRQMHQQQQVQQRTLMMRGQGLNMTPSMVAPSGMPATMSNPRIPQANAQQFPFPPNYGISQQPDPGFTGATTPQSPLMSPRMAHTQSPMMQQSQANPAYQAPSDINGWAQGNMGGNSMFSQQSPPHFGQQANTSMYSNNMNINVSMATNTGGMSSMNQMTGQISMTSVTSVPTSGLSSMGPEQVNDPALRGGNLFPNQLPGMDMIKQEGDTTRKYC

A number with no mark means an inactive call. Calls of active or inactive are those of the source.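 Rule for the calls, unless noted: active = mean inhibition above 46.5%, the solvent-only control mean plus 3 SD; inactive = the rest.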

Sequence of Nuclear receptor coactivator 3 (Homo sapiens) (Q9Y6Q9 whole entry, looked up, the tested form may be a part): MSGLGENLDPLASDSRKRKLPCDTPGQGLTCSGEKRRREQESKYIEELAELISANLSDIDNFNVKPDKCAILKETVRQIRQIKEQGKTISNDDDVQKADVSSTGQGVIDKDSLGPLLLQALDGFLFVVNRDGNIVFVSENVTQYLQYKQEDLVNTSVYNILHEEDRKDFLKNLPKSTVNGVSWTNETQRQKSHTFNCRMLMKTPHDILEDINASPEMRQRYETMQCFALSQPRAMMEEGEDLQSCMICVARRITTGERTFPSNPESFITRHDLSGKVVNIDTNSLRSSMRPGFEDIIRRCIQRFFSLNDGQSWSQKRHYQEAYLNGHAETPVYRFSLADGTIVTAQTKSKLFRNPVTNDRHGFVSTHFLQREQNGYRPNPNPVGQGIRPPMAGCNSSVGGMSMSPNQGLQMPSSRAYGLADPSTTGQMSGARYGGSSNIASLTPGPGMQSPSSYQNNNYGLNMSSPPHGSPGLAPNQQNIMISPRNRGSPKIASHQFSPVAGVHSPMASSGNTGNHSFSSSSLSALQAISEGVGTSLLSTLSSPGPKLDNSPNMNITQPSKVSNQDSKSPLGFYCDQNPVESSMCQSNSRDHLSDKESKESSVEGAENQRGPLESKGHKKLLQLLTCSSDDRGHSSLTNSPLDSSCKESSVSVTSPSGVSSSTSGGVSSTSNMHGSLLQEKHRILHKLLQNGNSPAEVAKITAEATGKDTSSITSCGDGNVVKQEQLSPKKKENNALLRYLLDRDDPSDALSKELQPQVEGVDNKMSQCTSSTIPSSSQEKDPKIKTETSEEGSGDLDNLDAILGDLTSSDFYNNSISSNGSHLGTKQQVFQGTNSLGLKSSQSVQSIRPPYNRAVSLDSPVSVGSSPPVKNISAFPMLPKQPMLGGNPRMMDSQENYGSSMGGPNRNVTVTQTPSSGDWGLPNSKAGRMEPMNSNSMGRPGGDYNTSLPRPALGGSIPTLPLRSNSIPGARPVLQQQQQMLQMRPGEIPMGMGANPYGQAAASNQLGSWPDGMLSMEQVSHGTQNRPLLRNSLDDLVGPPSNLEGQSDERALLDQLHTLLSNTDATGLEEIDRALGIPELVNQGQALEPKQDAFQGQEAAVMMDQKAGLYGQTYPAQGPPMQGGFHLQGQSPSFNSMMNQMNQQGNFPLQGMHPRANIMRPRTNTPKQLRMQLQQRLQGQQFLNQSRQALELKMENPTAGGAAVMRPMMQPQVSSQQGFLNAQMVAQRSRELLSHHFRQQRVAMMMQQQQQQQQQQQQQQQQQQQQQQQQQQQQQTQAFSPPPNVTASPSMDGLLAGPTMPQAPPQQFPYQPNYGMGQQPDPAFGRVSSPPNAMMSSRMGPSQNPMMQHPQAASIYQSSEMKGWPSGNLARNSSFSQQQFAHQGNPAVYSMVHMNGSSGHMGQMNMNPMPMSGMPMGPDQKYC

The inhibition is the change of the read-out against control, counted positive when it falls. Regarding `CC1CCC(C(C)C)C(OC(=O)Cn2c(-c3ccc(F)cc3)[n+](C)c3ccccc32)C1` (stereo not given), the inhibition in [1] is 69.1% (active); in test [2], 45.8% (active); in test [3], 25.4%; in [4], 38.6% (active); in [5] it was 23.7%; in test [6] it was 108% (active). Further, the inhibition was 59.9% (active) in [7], 93.7% (active) in test [8], 26.2% in test [9] and 34.6% in [10].
With `C=C(C(=O)c1ccccc1)C(NC(C)(C)C)c1ccccc1` (stereo not given), the inhibition was 45% (active) in test [1]; 90.4% (active) in test [2]; -116% in [3]; 90.2% (active) in test [4]; 58.5% (active) in [5]; 93.7% (active) in test [6]. Further, the inhibition in [7] is 87.4% (active); in test [8], 92.9% (active); in test [9] it was 78.7% (active); in [10], 44.6%.
Consider `O=c1c2ccccc2oc2cc(C#CC3(O)CCCCC3)ccc12`, for which the inhibition is 32.4% in test [1]; 33.5% (active) in test [2]; -2.8% in test [3]; -14.8% in [4]; -28.9% in [5]; -129% in test [6]. Further, the inhibition in test [7] is -33.5%; in test [8], -40.4%; in test [9] it was -4.85%; in test [10], 48.9% (active).
On to `CC1CCc2c(sc(NC(=O)CSc3ncn[nH]3)c2C#N)C1` (stereo not given), for which the inhibition was 56% (active) in test [1]; 66.1% (active) in [2]; 31.9% in test [3]; 61.4% (active) in [4]; 32.5% (active) in test [5]; 56.7% (active) in [6]. Further, the inhibition in test [7] was 39.5%; in [8] it was 61.9% (active); in [9], 87% (active); in [10] it was 90.2% (active).
Consider `Cc1cc(C(=O)CN2C(=O)c3ccccc3S2(=O)=O)c(C)n1CC1CCCO1` (stereo not given), for which the inhibition is 82.9% (active) in [1]; 62.8% (active) in [2]; 77.7% (active) in [3]; 60% (active) in test [4]; 78.1% (active) in test [5]; 81% (active) in test [6]. The inhibition was 80.4% (active) in test [7], 68.2% (active) in test [8], 63.7% (active) in test [9] and 93.7% (active) in test [10].
Regarding `CC1CCc2nc(N)c(C#N)c(-c3cccnc3)c2C1` (stereo not given), the inhibition was 66.7% (active) in [1]; 57.9% (active) in test [2]; 68.7% (active) in test [3]; 58.6% (active) in test [4]; 42.3% (active) in test [5]; 52.9% (active) in [6]. For the same molecule, the inhibition in test [7] was 46.1% (active); in test [8], 72.9% (active); in test [9], 15.6%; in [10], 53.9% (active).
On to `CCCCCCCC/C=C\CCCCCCCC(=O)NCCc1ccc(O)c(O)c1`, for which the inhibition is 22% in test [1]; -11.3% in test [2]; -70% in test [3]; -11.4% in [4]; -4.3% in test [5]; -29.9% in test [6]. Also, the inhibition in test [7] was 4.21%; in test [8], -16.1%; in test [9], 1.26%; in [10], 21%.
On to `COc1cc(SC)ccc1C(=O)Nc1nc2ccccc2[nH]1`, for which the inhibition in test [1] is 92.1% (active); in test [2], 90% (active); in test [3], 85.9% (active); in test [4], 89.4% (active); in test [5], 95.1% (active); in test [6] it was 103% (active). Also, the inhibition in test [7] is 96.5% (active); in test [8], 92.6% (active); in test [9] it was 96.4% (active); in [10], 99.5% (active).
With `COc1cccc2c1C(=O)c1c(O)c3c(c(O)c1C2=O)CC(O)(C(=O)CO)CC3OC1CC(N(C)C)C(O)C(C)O1` (stereo not given), the inhibition in test [1] was 96.6% (active); in test [2], 97% (active); in test [3] it was 85.8% (active); in test [4] it was 96.7% (active); in test [5], 85.1% (active); in [6] it was 107% (active). Further, the inhibition in test [7] is 96% (active); in test [8], 96.5% (active); in [9], 36.9% (active); in test [10], 57.6% (active).
Turning to `CCOc1cccc(/C=N/NC(=S)Nc2ccccc2[N+](=O)[O-])c1O`, the inhibition in [1] is 70.3% (active); in test [2], 57.6% (active); in test [3], 44.9%; in test [4], 38.2% (active); in [5], 66.1% (active); in [6], 22.9%. For the same molecule, the inhibition in test [7] was 65.2% (active); in test [8] it was 54% (active); in test [9], 39.7% (active); in test [10] it was 73.3% (active).
With `Cc1cc2sc3ccc(C#CC4(O)CCCCC4)cc3c(=O)c2cc1C`, the inhibition is 95.4% (active) in [1]; 93.6% (active) in test [2]; 90.4% (active) in test [3]; 89.7% (active) in [4]; 91.2% (active) in test [5]; 91.2% (active) in test [6]. The inhibition is 92.6% (active) in [7], 88.9% (active) in test [8], 94.2% (active) in [9] and 98.3% (active) in test [10].
Take `O=C(NC1CCCCC1)C(c1cccnc1)N(C(=O)CCl)c1ccccc1Cl` (stereo not given): the inhibition in test [1] is 81.8% (active); in test [2], 64% (active); in [3] it was 67.1% (active); in test [4], 59.1% (active); in [5], 54.7% (active); in test [6], 70.4% (active). In addition, the inhibition in test [7] is 67.5% (active); in test [8], 64.8% (active); in test [9], 38.6% (active); in [10] it was 55.5% (active).
Turning to `COc1ccc2cc3c(N)nn(C(=O)Cc4c[nH]c5ccccc45)c3nc2c1`, the inhibition was 82.3% (active) in [1]; 66.2% (active) in test [2]; 69% (active) in [3]; 63.9% (active) in test [4]; 51.1% (active) in [5]; 64.7% (active) in [6]. The inhibition was 55.5% (active) in [7], 83.3% (active) in test [8], 31.8% in test [9] and 73.2% (active) in test [10].
Regarding `Cc1ccc(-c2nc(-c3ccccn3)no2)cc1`, the inhibition in [1] is 59.3% (active); in test [2], 48.7% (active); in test [3], 29%; in test [4] it was 43.9% (active); in [5], 39.1% (active); in test [6], 11%. Moreover, the inhibition in [7] was 52% (active); in test [8], 25%; in test [9], 66.8% (active); in test [10] it was 85.5% (active).
